GLP1R ag: agonists of human GLP-1 receptor. HEK293 GLP-1R CRE-luciferase, luminescence, 4-6 h; cells express a hypersensitive GLP-1R form. Potency, µM (titrated, usually from 45.6 µM), inactives show at the top dose activation, usual class: activators. AID 624172. hit rate 0.007% among 380,000. P43220; note: % of control where 0% means no effect
ClpP mod: qHTS Assay for Activators of ClpP; ATP-dependent Clp protease proteolytic subunit (Bacillus subtilis (strain 168)), P80244; purified B. subtilis ClpP, FRET peptide cleavage, 20 min; Potency, µM (titrated, usually from 57.5 µM), for the others: at the top dose activity change, negative = active; hit rate 1.9% among 340,000; AID 651965, 2013; active = well fitted falling curve with a large enough effect; inconclusive = small, poorly fitted or top-dose-only effect; inactive = no such curve, though single readings can be large or run the other way; note: the source files actives as falling curves though it sought activators and does not explain the sign; nearly all actives have a fitted effect of over 65% in size
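Purified B. subtilis ClpP, 10 microg/mL final in Tris/HCl pH8 with KCl, BSA, glycerol and Tween-20, cleaved an Abz/nitrotyrosine-quenched decapeptide. Fluorescence (ex 320, em 430) was read at 0 and 20 min at room temperature. Delta was normalized to 5.8 microM ADEP and DMSO/no-enzyme controls.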
GLP-1R inv ag: GLP-1 receptor (human) inverse agonism | HEK293 GLP-1R CRE-luciferase, luminescence, 24 h; GLP-1R form is constitutively active | Potency, µM (top dose mostly 38.3 µM), inactives show top-dose activity change, negative = inhibition, usual class: inhibitors | hit rate 1.6% among 410,000 | AID 624417; note: % is set by controls: 0 for no effect and ±100 for the full control effect; nearly all actives have a fitted effect of over 55% in size
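HEK293 cells stably co-expressing constitutively active GLP-1R and a cAMP-responsive luciferase reporter were seeded in DMEM with 10% Nu serum, given compounds after 12 h, and incubated 24 h at 37 deg C. Luminescence was then read.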
GLP1R cytotox: cytotoxic in the GLP-1 receptor inverse agonist counter-screen | HEK293 cAMP-luciferase reporter cells, luminescence, 24 h | Potency, µM (doses to about 38.3 µM), inactives show at the highest dose activity change, negative = inhibition, hits mostly inhibitors | hit rate 0.13% among 410,000;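 note: loss of luciferase light is scored as toxicity; % is set by controls: 0 for no effect and ±100 for the full control effect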
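Here, cytotoxicity is scored as loss of luminescence. The MLSMR collection was tested on cells seeded in medium containing 10% Nu serum, with a 24 hr compound exposure preceded by 12 hours of culture.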
Active calls of the source: *; ? = inconclusive; nt = no result given; [ ] = dose if it differs, or a comment. A selection: hits, their analogues and other compounds. The true share with any hit is near 3.2%. Unless noted, calls come from the whole dose curve; as a rule, active = well fitted curve in the direction sought with a large enough effect; inconclusive = small, poorly fitted or top-dose-only effect, or another doubt; inactive = no such curve, though single readings can be large; an effect the other way counts as inactive or inconclusive. Potency is the fitted concentration of half-maximal effect.

SMILES | GLP1R ag | ClpP mod | GLP-1R inv ag | GLP1R cytotox
c1csc(-c2nc3c4ccccc4c4ccccc4c3[nH]2)c1 | -9% | 40µM* | 5µM* | -20%
C[C@H](O)[C@@H]1C(=O)N2CCc3c([nH]c4ccccc34)[C@@H]2C[C@@H]1N(C)C(=O)Nc1cc(Cl)cc(Cl)c1 | -6% | 4% | 10µM* | -10%
COc1cc2c(cc1OC)C(c1oc(-c3ccc(-c4cc(Cl)ccc4Cl)o3)cc1C)=NCC2 | nt | -11% | nt | nt
Cc1cc(C)n2nc(C(=O)N3CCCC(N4CCN(c5ccccc5C)CC4)C3)cc2n1 (centres undefined) | 3% | 28µM* | -4% | -8%
CCOc1ccc(Nc2nc(C)c(NC(=O)c3cccc(F)c3)c(Nc3ccc(OCC)cc3)n2)cc1 | nt | 0% | -5% | -3%
CCn1nc(C)cc1C(=O)N1CCc2c([nH]c3ccccc23)C1c1cc(F)ccc1F (centres undefined) | 17% | nt | 10µM* | -22%
CC1CCCC(C)N1C(=O)CSc1nnnn1-c1cccc2c1CCCC2 (centres undefined) | -2% | 0% | 7.9µM* | -6%
Cc1ccccc1CCNC(=O)c1ccc2c(c1)c(C)c(C)n2C | nt | -21% | ? | 1%
Cc1ccccc1NC(=O)CSc1nc(-c2cccs2)nc2cc(=O)[nH]n12 | nt | 1% | 5% | 7%
Cc1ccc(Nc2cc(C)nc3ccccc23)c(C)c1 | 6% | -1% | 10µM* | -61%
Cc1ccccc1OCC(O)Cn1c(=N)n(Cc2ccccc2)c2ccccc21 (centres undefined) | -7% | nt | 8.9µM* | ?
Cc1c(OCC(=O)NCc2ccncc2)ccc2c3c(c(=O)oc12)CCC3 | -1% | 4% | 5% | 0%
Cc1ccc(NC(=O)C(Cc2ccccc2)NS(=O)(=O)c2ccc3c(c2)oc(=O)n3C)c(Cl)c1 (centres undefined) | nt | 1% | 8% | 18%
C=CC(COCc1ccccc1)N([C@@H](Cc1ccccc1)C(=O)OC)S(=O)(=O)c1ccccc1Br (some centres undefined) | -2% | -5% | 3.5µM* | 20%
Cc1ccc(-c2noc(-c3cc4ccccc4oc3=O)n2)cc1 | 3% | -7% | 23% | 6%
Cc1ccc(C(=O)N2CCC(C(=O)c3ccc(F)cc3)CC2)cc1 | -1% | -1% | ? | 0%
CCc1ccc(N2CC(C(=O)N3CCN(c4ccccn4)CC3)CC2=O)cc1 (centres undefined) | -4% | 28µM* | ? | -4%
CCCC1C(C#N)=C(N)Oc2cc(C)n(C)c(=O)c21 (centres undefined) | 11% | 32µM* | 1% | 2%
COc1ccc(C2NC(=O)c3ccccc3N2)cc1OC (centres undefined) | 4% | ? | 76% | -7%
NS(=O)(=O)c1cccc(NC(=O)CSc2nc3ccc(Cl)cc3[nH]2)c1 | 5% | 14µM* | 21%[0.307 µM] | -2%[0.307 µM]
CCCCc1cc(=O)oc2cc(C)c3c(C)coc3c12 | nt | 28µM* | 7% | 9%
COc1ccc(-n2c(NC(=O)c3ccco3)c(C#N)c3nc4ccccc4nc32)cc1 | 6% | -12% | 1% | 290%
CCC(C(=O)NCc1ccco1)N(C(=O)CNS(=O)(=O)c1ccc(C)cc1)c1ccccc1OC (centres undefined) | 4% | 32µM* | 0% | 1%
CCOc1cc(C(=O)Nc2ccc(NC(=O)c3cc4ccccc4o3)c(OC)c2)cc(OCC)c1OCC | nt | -6% | 3% | 2%
COC(=O)c1ccc2[nH]c(C)cc(=O)c2c1 | 3% | 28µM* | 4% | -3%
SMILES | GLP1R ag | ClpP mod | GLP-1R inv ag | GLP1R cytotox
COc1cc(N(C)C)c(OC)cc1C=C1C=CC=C1 | nt | 0% | nt | nt
CCOC(=O)C1CCCN(C(=O)Cn2ncc3c4ccccc4n(Cc4ccc(F)cc4)c3c2=O)C1 (centres undefined) | nt | 4% | ? | 0%
Cc1cc(F)ccc1S(=O)(=O)Nc1ccccc1C(=O)Nc1ncn[nH]1 | -4% | 32µM* | ? | -1%
O=C(Cn1ncc(Cl)c(Cl)c1=O)N1CCc2ccccc21 | -9% | nt | ? | 5.6µM*
CCc1ccc([C@@H]2C[C@H]3CN(Cc4ccccc4OC)C(=O)[C@]34CCCN24)cc1 | 8% | nt | 13µM* | -7%
CSc1ccc(CCNC(=O)CCn2c(=O)c3cccn3c3cccnc32)cc1 | nt | -18% | -3% | -12%
CSc1ccccc1-c1nnc(-c2ccc(Cl)cc2Cl)o1 | 0% | 35µM* | 0% | 12%
COc1ccccc1CNC(=O)c1ccccc1N | -7% | 10µM* | 13% | 5%
CCCn1nc(C(=O)Nc2ccc(S(=O)(=O)Nc3nccs3)cc2)c2ccccc2c1=O | -2% | 25µM* | 4% | 6%
OC[C@H]1O[C@H](OC/C=C/c2ccccc2)[C@H](O)[C@@H](O)[C@@H]1O | -6% | nt | nt | nt
CCOc1cc(/C=C2\SC(=S)N(Nc3ccccc3)C2=O)ccc1O | -3% | -2% | ? | -8%
COc1ccc(NC(=O)c2c(-c3ccccc3)c(-c3ccccc3)nn(C)c2=O)c(OC)c1 | nt | 1% | -24% | -10%
Cc1ccc(S(=O)(=O)/N=C(/NC(=S)Nc2cccc(C)c2)c2ccccc2)cc1 | 3% | 2% | -22% | -7%
CCN(C(=O)CSc1nnc(-c2ccccc2Cl)n1N)c1c(N)n(Cc2ccccc2)c(=O)[nH]c1=O | -2% | -1% | 16% | 0%
CC(=O)c1cccc(NC(=O)c2sc(-n3nc(C)c(CCC(C)C)c3C)nc2C)c1 | nt | -5% | 3% | 10%
Cc1ccc(N2C(=O)CS(=O)(=O)C23C(=O)Nc2ccccc23)cc1C (centres undefined) | -2% | 1% | -13% | -12%
Cc1cccc(OC2CCN(Cc3nc(CC4CC4)no3)CC2)c1 | 8% | -2% | 13µM* | 17%
Nc1cc(=O)nc(SCC(=O)Nc2ccccc2)n1CCc1ccccc1 | -6% | 0% | -8% | -15%
Cc1ccc(S(=O)(=O)/N=C2\C=C(Nc3cccc(C(=O)O)c3)C(=O)c3ccccc32)cc1 | -1% | 2% | 15% | ?
COc1ccc2cc3cc(C(=O)NCC4COc5ccccc5O4)oc3nc2c1 (centres undefined) | -3% | 35µM* | -23% | -7%
Cc1nc(-c2ccc(S(=O)(=O)N3CCCN(CCc4ccccc4)CC3)s2)cs1 | 6% | nt | ? | -9%
Cc1ccc2c(c1)C(=O)N1[C@H]3c4cc(Br)ccc4OC[C@@H]3[C@H](c3ccccc3)[C@]1(C)C(=O)N2 | -6% | -10% | 5% | -49%
COc1cc2nc(N(C)C)nc(NC3CCN(C)CC3)c2cc1OC | nt | 4% | nt | nt
Cc1cc(C)nc(-n2nc(C)c(Br)c2Nc2ccc(Br)cc2)n1 | 1% | -1% | ? | 5.6µM*
CN(C)C(CNC(=O)c1cccs1)c1ccco1 (centres undefined) | 0% | -2% | 6% | 5%
Clc1cccc(-c2cc3nc4c(c(N5CCOCC5)n3n2)CCCC4)c1 | 6% | 32µM* | 0% | -7%

Screens from PubChem.
